Among all 1,000 compounds or so, fewer than 10 were called active.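 How the source made its calls: active means fitted half-maximal concentration no higher than twice the top valid tested dose, with signal falling; inconclusive means flat curve with 30 to 70% inhibition, or poor fit; inactive means the rest.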 The list is a sample of the results. Entries with a potency or affinity are not part of this list.
These compounds were tested against Golgi-associated PDZ and coiled-coil motif-containing protein (Homo sapiens) (UniProt Q9HD26) (assay: CAL PDZ domain peptide-binding inhibitors, dose response, biochemical, fluorescence polarization, untagged CAL PDZ, cherry-pick, set 2 (AID 602254;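 further: 0% = DMSO neutral control and -100% = unlabeled peptide PRC23 positive control; more negative means stronger blocking of peptide binding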)). Conditions: Purified CAL PDZ, TMR peptide fluorescence polarization; series mostly up to 60 µM; activity change, negative = inhibition: at the top concentration.

Activity change, negative = inhibition, inactive:
COc1ccc(CC(=O)Nc2ccc(S(=O)(=O)Nc3cc(C)on3)cc2)cc1 2.22%
COc1ccccc1N1CCN(/N=C/c2ccc(O)cc2O)CC1 -1.14%
O=C(Nc1ccnn1C1CCN(CC2CC=CCC2)CC1)c1ccccc1Cl (centres undefined) -1.42%
COc1cccc(NC(=O)c2ccc3nsnc3c2)c1 1.47%
O=C(NCCCN1CCOCC1)c1ccc2c(c1)N(Cc1ccccc1)CCS2 7.62%
Cc1ccc(NC(=O)COc2ccccc2C(=O)NCCc2ccccc2)cc1 1.91%
O=C(COC(=O)c1ccc(NC(=O)C2CC=CCC2C(=O)O)cc1)c1ccccc1 (centres undefined) 4.39%
CCOC(=O)c1c(NC(=O)C2CCCCC2)sc2c1CCN(CC)C2 -0.655%
COc1ccc(CNc2ccc(-c3ccccc3OC)nn2)cc1 7.46%
CN(C(=O)c1cccc(C(F)(F)F)c1)C1CCCc2ccccc21 (centres undefined) -1.53%
Cc1n[nH]c(C)c1CCN(C)Cc1cn(C)nc1-c1ccc2c(c1)OCCO2 0.263%
COc1ccc(NC(=O)CC(CC(=O)O)c2cc(OC)c(OC)c(OC)c2)cc1 (centres undefined) 1.78%
Cc1ccc(NC(=S)N(CCCN2CCCC2)Cc2cccn2Cc2ccc(Cl)cc2)cc1C 7.5%
O=C1CN(C(=O)COc2ccc(F)cc2Br)c2ccccc2N1 -1.17%
O=C(C1CC1)N1CCc2cc(S(=O)(=O)N3CCOCC3)ccc21 2.05%
CS(=O)(=O)c1ccc(C(=O)NC2CCCc3ccccc32)cc1 (centres undefined) 4.04%
COC(=O)c1ccccc1NC(=S)N1CCN(C2CCCCC2)CC1 0.591%
Cc1ccccc1NC(=O)c1ccc(NC(=O)C2CCCO2)cc1 (centres undefined) -2.35%
CC(NC(=S)NC(=O)c1ccccc1Br)c1ccccc1 (centres undefined) 1.12%
COc1ccc(OC)c(-c2csc(NC(=O)c3ccc4c(c3)OCO4)n2)c1 0.356%
CCN(Cc1cnn(C)c1)C(=O)C1CCC(=O)N(CCc2ccc(OC)cc2)C1 (centres undefined) 0.165%
CC(=O)Nc1sc(NC(=O)c2ccc(C)cc2)nc1-c1cccs1 -1.3%
O=C(NCCc1ccccc1F)c1ccc2c(c1)OCCO2 2.65%
O=C(CNC(=O)c1ccccc1Cl)N/N=C/c1ccc2c(c1)OCO2 1.37%
CCc1nnc(NS(=O)(=O)c2ccc(N3C(=O)c4ccccc4C3=O)cc2)s1 1.69%
Cc1cccc(NC(=O)CCNC(=O)c2ccc(Br)cc2)c1 -2.95%
COC(=O)c1cc(S(=O)(=O)NCCN2CCN(c3ccccc3F)CC2)c[nH]1 0.413%
COc1ccc(CCNS(=O)(=O)c2ccccc2)cc1OC -8.76%
CCOC(=O)N1CCN(C(=O)c2ccc3c(=O)n(-c4ccc(OC)cc4OC)c(=S)[nH]c3c2)CC1 1.69%
COc1ccccc1/C=N/NC(=O)c1ccc2c(c1)OCO2 2.16%
COc1ccccc1C(=O)Nc1cccc2nc(C)ccc12 0.557%
Cc1ccc(N(C)C(=O)C2CCCN2S(=O)(=O)c2cccc3nsnc23)cc1 (centres undefined) 0.114%
O=C(Nc1ccc(F)cc1)C1CCCN1S(=O)(=O)c1cccc2nsnc12 (centres undefined) 1.12%
O=C(Nc1cccc(O)c1)c1ccc(NC(=O)C2CCCO2)cc1 (centres undefined) 0.422%
CC(=O)Nc1ccc(NC(=O)COC(=O)COc2ccc3ccccc3c2)cc1 -1.38%
COc1ccccc1CNC(=O)COC(=O)CC1CC2CCC1C2 (centres undefined) 5.21%
Cc1ccc(S(=O)(=O)Nc2c(C)n(C)n(-c3ccccc3)c2=O)cc1 -1.36%
C=CC(=O)NCc1ccc(-c2csnn2)cc1 -0.734%
CC(=O)NC(Cc1ccccc1)C(C)=O (centres undefined) -0.274%
CCSc1nnc(NC(=O)CN2C(=O)NC3(CCCC3)C2=O)s1 -1.53%
COc1ccc(NC2CCCN(C(=O)c3csc(C(C)C)n3)C2)cc1 (centres undefined) -1.33%
O=C1OC(CO)CN1Cc1ccccc1 (centres undefined) -3.64%
O=S1(=O)c2c(F)cccc2OC(COCc2ccccc2)CN1C1CCCC1 (centres undefined) 9.91%
Cc1ccc(C)c(N(CC(=O)N2CCCC2)S(C)(=O)=O)c1 6.46%
COc1ccc(NC(=O)n2ncc3c(C)cccc32)cc1 2.29%
O=C(O)c1c(-c2ccc(Cl)cc2)cn2ccccc12 -0.658%
O=C(NCc1ccncc1)C(=O)N/N=C/c1ccccn1 -0.098%
O=C(COC(=O)COc1ccc(Br)cc1)NCC1CCCO1 (centres undefined) -4.89%
CCCCN1CC(COCc2ccccc2)Oc2cccc(F)c2S1(=O)=O (centres undefined) 0.998%
COc1ccccc1C(=O)Nc1ccc2c(c1)nc(CN1CCCCC1)n2C 3.14%
COC(=O)Cc1ccc(NC(=S)Nc2cccc(C)n2)cc1 2.44%
O=C(CN1CCC(n2nnc3cc(C(F)(F)F)ccc32)CC1)Nc1ccc2c(c1)OCCO2 -1.87%
CCOC(=O)C(/C=N/c1cc(C)nn1-c1ccccc1)=C(\C)O 3.31%
CCc1ccc(C(=O)NNC(=O)c2c(CC)noc2C)cc1 -3.88%
COc1ccc(/C=N/N2CCN(Cc3ccc(C)cc3)CC2)cc1Br 1.63%
Cc1ccc(C(=O)NN2C(=O)c3ccc(S(=O)(=O)c4ccc(C(=O)O)cc4)cc3C2=O)cc1 -1.61%
CC(C)CNC(=O)NC(=O)COC(=O)COc1ccc(Cl)cc1Cl 1.9%
COc1ccccc1C(=O)Oc1ccccc1C(=O)Nc1ccccc1 -11.9%
Cc1ccc2nc(NC(=O)COC(=O)c3ccncc3)sc2c1 2.09%
O=C(O)Cc1sc(-c2ccc(Cl)cc2)nc1-c1ccccc1 3.43%
Cc1noc(C)c1COc1cccc(C(=O)OC(C)C#N)c1 (centres undefined) -4%
COc1ccc(CN2CCNC(=O)C2CC(=O)NC2CCCCCCC2)cc1OC (centres undefined) 1.79%
CCC(C)(C(=O)NC1CCCCC1)N(C)C(=O)c1ccccn1 (centres undefined) 0.953%
Cc1cc(CN(C)C(=O)C2CCC(=O)N(CCc3cccc(F)c3)C2)on1 (centres undefined) -0.419%
Cc1onc(-c2c(Cl)cccc2Cl)c1C(=O)N1CCN(c2ncccn2)CC1 2.53%
CC(C)c1ccc(S(=O)(=O)N2CCN(C(=O)c3cccc(F)c3)CC2)cc1 4.73%
Cc1ccc(/C=N/N(C)S(=O)(=O)c2ccc(C)cc2)cc1 -0.427%
CCOc1ccc(NC(=O)CCN2CCN(S(=O)(=O)c3ccc(F)cc3)CC2)cc1 -0.08%
Cc1ccccc1C(=O)c1cccn1CC(=O)NCCC1=CCCCC1 0.05%
COc1ccccc1NC(=O)C1CCN(C(=O)NCc2ccccc2)CC1 0.179%
CCSc1ccccc1C(=O)NCCc1ccccc1 -8.58%
COc1ccc(C)cc1NC(=O)Cn1c(=O)oc2ccccc21 -1.95%
O=C(NNC(=O)C1CCC1)c1ccc(Br)cc1 -0.869%
CC1CCN(C(=O)COc2ncnc3ccccc23)CC1 -1.92%
COc1ccc(CCC(=O)Nc2ncc(C)s2)cc1OC -1.11%
CC(=O)Nc1ccc(NCC(=O)c2ccccc2)cc1 5.34%
O=C(Oc1ccccc1)N1CCOCC1 0.207%
CCCN1CCN(S(=O)(=O)c2ccc3c(c2)CCC(=O)N3)CC1 -0.697%
COC(=O)c1c(NC(=O)CN(C)CC(=O)Nc2ccc(C)cc2)sc2c1CCC(C)C2 (centres undefined) 0.538%
CCOC(=O)Cn1c(=O)oc2cc(S(=O)(=O)N(C)Cc3ccccc3)ccc21 -0.806%
CC(C)Oc1cccc(C(=O)C2CCCN(C(=O)CCn3cnnn3)C2)c1 (centres undefined) 0.618%
CC1CCC(NC(=O)c2nn(C)c3c2CSc2ccccc2-3)CC1 (centres undefined) -0.08%
CCOC(=O)c1ccc(S(=O)(=O)NCC(C)(C)N2CCOCC2)cc1 0.845%
c1ccc(CN2CCCC3(CCCN(Cc4nc(COc5ccccc5)no4)C3)C2)cc1 (centres undefined) -0.026%
O=C(COc1ccc(Cl)cc1)Nc1cc(NC(=O)COc2ccc(Cl)cc2)cc(C(=O)O)c1 9.23%
CN(Cc1cnccn1)Cc1nc(Cc2ccccc2F)no1 0.187%
CCCNC(=O)C1CCC(CNS(=O)(=O)c2ccc3c(c2)CC(C)N3C(C)=O)CC1 (centres undefined) 0.309%
Fc1ccc(Cn2cc(C(=S)N3CCOCC3)c3ccccc32)cc1 0.943%
CCC(=O)N1CCc2cc(Br)cc(S(=O)(=O)N3CCCCC3CC)c21 (centres undefined) -1.65%
CC1CCN(Cc2nnnn2CCCC(=O)NCCc2cnn(C)c2)CC1 -1.37%
Cc1ccc(O)c(-c2cc(-c3cccc(Br)c3)n[nH]2)c1 0.711%
C=CCc1ccc(OCCCCN2CC(C)OC(C)C2)c(OC)c1 (centres undefined) 0.21%
Cc1noc(NS(=O)(=O)c2ccc(NC(=O)c3ccc(N(C)C)cc3)cc2)c1C -0.732%
Cc1ccc(NC(=O)CN(C)C(=O)COc2cccc3ccc(C)nc23)cc1 -0.235%
COc1ccc(-c2[nH]ncc2CNC(C)CCn2cccn2)cc1F (centres undefined) -0.462%
Cc1ccc(N2CCN(CCCCN3C(=O)C4CCCN4C3=O)CC2)cc1 (centres undefined) -1.07%
COc1ccc(-c2csc(N3C(=O)CNC3=S)n2)cc1 -9.99%
N#Cc1ccc(NC(=O)NN2CCCCCC2)cc1 2.36%
CCN1CCCc2cc(CN(CCN3CCOCC3)C(=S)Nc3cccc(C)c3)ccc21 1.91%
N/N=C(\c1ccccc1)c1cc(Br)ccc1N 1.57%
COc1ccc(NC(=O)Oc2cc(C)ccc2C(C)C)cc1 -0.959%
OCCCc1cn(Cc2ccccc2)c2ccccc12 -0.804%
O=C(Cn1cccc1C(=O)c1ccccc1)NCc1ccccc1Cl -3.87%
CC(C)(C)c1cc(C(=O)NNc2cccc(Cl)c2)n(Cc2ccccc2)n1 -0.821%
O=C(NCc1ccc(F)cc1)c1c2c(nc3ccccc13)CCN(Cc1ccccc1)C2 -1.25%
CC(C)CC1NC(=O)N(CC(=O)N(C)C2CCCCC2)C1=O (centres undefined) -0.87%
N#Cc1c(N)c(C#N)c(-c2ccc(O)cc2)c2c1CCCC2 -0.315%
Cc1cccc(C)c1NC(=S)NC(C)(C)CO 1.29%
CC(C)(C)OC(=O)n1cc(C(=O)c2ccccc2O)cn1 1.29%
Cc1cc(Nc2ccccc2Cl)nc(-c2ccccc2O)n1 1.86%
CN(C)CCCNC(=S)Nc1ccc(Oc2ccccc2)cc1 -9.71%
COC(=O)c1ccc(NC(=S)Nc2cccc(C)n2)cc1 -2.33%
Cc1cc(C)nc(NCC(O)CNc2ccccc2C)n1 (centres undefined) 2.94%
Cc1ccc(Cl)c(NC(=O)COC(=O)C2CCC2)c1Cl -2.31%
COC(=O)c1cc2ccsc2n1Cc1cccc(F)c1 1.78%
O=S(=O)(NC1CCCC1)c1ccc(-n2cnnn2)cc1 0.658%
COc1ccc(Cl)cc1C(=O)NNC(=O)CNC(=O)c1ccc(C)s1 -0.888%
COc1ccc(CCNS(=O)(=O)c2ccc(-n3cnnn3)c(OC)c2)cc1OC 1.4%
COc1ccccc1C(=O)NC(CCSC)C(=O)NC1CC1 (centres undefined) 4.47%
COc1ccc(OCCSc2nnc(C(C)NC(=O)c3ccccc3F)n2C)cc1 (centres undefined) -3.42%
COc1ccc(NC(=O)Nc2nnc(C(C)(C)C)s2)cc1 -1.28%
CCSc1nnc(NC(=O)CCNC(=O)c2ccccc2Cl)s1 -1.72%
O=C(CNC(=O)CNC(=O)c1ccc(Cl)cc1Cl)NCc1cccc(Cl)c1 -0.331%
O=C(O)CC(CNC(=O)C1CCCN1C(=O)OCc1ccccc1)c1ccccc1 (centres undefined) -2.42%
CC(=O)c1cc(Cl)ccc1OCC(=O)Nc1cccc(S(=O)(=O)N2CCCC2)c1 6.73%
O=C(COc1ccc2c(c1)OCO2)Nc1nccs1 1.01%
COC(=O)c1ccc(CN2C(=O)c3ccccc3S2(=O)=O)cc1 -0.049%
CCc1nnc(NC(=O)c2cc(S(=O)(=O)N3CCCCC3)ccc2C)s1 1.84%
COC(=O)c1cc(S(=O)(=O)N2CCCC(C)C2)c[nH]1 (centres undefined) 1.02%

Reference: PubChem BioAssay AID602254 (Broad Institute, 2012)
